Screening results deposited in PubChem BioAssay by National Center for Advancing Translational Sciences (NCATS).
S2 tox: viability counter-screen for ATXN expression inhibitors; S2 cells (HEK-293 line with an ATXN2-luciferase reporter) viability, CellTiter-Fluor protease fluorescence, 24 h; Potency, µM (top dose mostly 56.7 µM), usual class: cytotoxic; actives 0.49% (n = 400,000); AID 651635; further: potency means the concentration at half of the fitted maximal effect; nearly all actives have a fitted effect of over 40% in size
HepG2 tox-1: HepG2 cytotoxicity, counter-screen for TGF-b inhibitors | Potency, µM (doses to about 46.1 µM), for inactives: at the top dose activity change, negative = cytotoxicity, most hits filed as cytotoxic | actives 0.76% (n = 410,000) | AID 588856 | HepG2 CAGA-GFP viability, ATP luminescence, 18 h; further: potency means the concentration at half of the fitted maximal effect
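CellTiter-Glo luminescence gave cytotoxicity after 18 hours at 37 degrees C. The cells were HepG2 CAGA-GFP in 1% FBS DMEM, stimulated with 500 pg/mL TGF-beta after compound addition. %Activity was normalised to no-cell wells (complete cell-killing) and DMSO (no toxicity), and curves were fitted and classified.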
ATXN2 expr inh: ATXN2 expression inhibition; HEK-293 ATXN2-luciferase reporter, luminescence, 24 h; Potency, µM (highest dose often 57 µM), for inactives: at the highest dose activity change, negative = inhibition, actives largely listed as inhibitors; actives 0.72% (n = 360,000); AID 1745845; further: potency means the concentration at half of the fitted maximal effect; on the % scale 0 is the no-effect control and ±100 the full control effect; nearly all actives have a fitted effect of over 55% in size
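qHTS (up to 57 uM final) was run with 24 h compound exposure of reporter cells at 37 °C. Each well was multiplexed: SteadyGlo luminescence measured ATXN2-luciferase expression after a fluorogenic Gly-Phe-AFC viability readout (25 uM final).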
TGFb inhibitor: blocks TGF-b signaling | actives 1.2% (n = 410,000) | AID 588855 | HepG2 CAGA-GFP TGF-b/SMAD3 reporter, GFP fluorescence, 18 h; TGF-beta stimulated, 500 pg/mL final | Potency, µM (doses to about 46.1 µM), without a hit: top-dose activity, negative = inhibition, actives largely listed as inhibitors; further: potency means the concentration at half of the fitted maximal effect; on the % scale 0 is the no-effect control and ±100 the full control effect; nearly all actives have a fitted effect of over 65% in size
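Smad-responsive CAGA-GFP expression was quantified in HEPG2 cells exposed to compounds and 500 pg/mL final TGF-beta for 18 h at 37 degrees C; unstimulated wells defined full inhibition.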
HT1080 IDH1KD tx: HT-1080 IDH1 knockdown cell toxicity (counter line); HT-1080 IDH1 knockdown viability, ATP luminescence, 48 h; actives 2% (n = 360,000); Potency, µM (highest dose often 46.1 µM), for the others: at the highest dose activity, negative = toxicity, most hits filed as cytotoxic; AID 686971;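 further: potency means the concentration at half of the fitted maximal effect; 0% = DMSO wells and -100% = cell-free medium wells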
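Viability of IDH1-knockdown HT-1080 fibrosarcoma cells was assessed by CellTiter-Glo after 48 h at 37 °C with titrated compound; concentration-effect curves were classified by fit quality and response size.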
HT1080NT lethal: kills 2HG-producing HT-1080-NT fibrosarcoma cells; actives 1.6% (n = 360,000); HT-1080-NT fibrosarcoma viability, CellTiter-Glo ATP luminescence, 48 h; Potency, µM (titrated, usually from 46.1 µM), for the others: top-dose activity, negative = less viability, hits mostly cytotoxic; AID 686970;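 further: NT is the 2HG producing partner of a matched IDH1 knockdown line; potency means the concentration at half of the fitted maximal effect; 0% = DMSO-treated cells and -100% = media-only wells without cells; nearly all actives have a fitted effect of over 55% in size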
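Viability by CellTiter-Glo luminescence after 48 h compound exposure at 37C of HT-1080-NT cells (750/well, RPMI, 5% FBS). % activity scaled between DMSO wells and medium-only wells, then curve-fitted and categorized by curve class.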
TGFb confirm: confirmation of TGF-b signaling inhibitors in HepG2 reporter cells. shares compounds with TGFb inhibitor. HepG2 CAGA-GFP TGF-b reporter, GFP fluorescence, 18 h; cells stimulated with TGF-beta, 500 pg/mL. Potency, µM (top dose mostly 46.1 µM), for the others: at the highest dose activity, negative = inhibition, actives largely listed as inhibitors. actives 63% (n = 1,600). AID 720534; further: potency means the concentration at half of the fitted maximal effect; on the % scale 0 is the no-effect control and ±100 the full control effect; nearly all actives have a fitted effect of over 65% in size
HepG2 tox-2: toxic to HepG2 cells in TGF-b counterscreen. shares compounds with TGFb inhibitor. HepG2 CAGA-GFP viability, ATP luminescence, 18 h; cells stimulated with TGF-beta, 500 pg/mL. Potency, µM (highest dose often 46.1 µM), for the others: at the top dose activity, negative = cytotoxicity, usual class: inhibitors. actives 27% (n = 1,600). AID 720535; further: potency means the concentration at half of the fitted maximal effect; on the % scale 0 is the no-effect control and ±100 the full control effect; nearly all actives have a fitted effect of over 70% in size
TGFb CCL64 inh: orthogonal confirmation of TGF-b inhibitors in CCL64 cells | shares compounds with TGFb inhibitor | CCL64 CAGA-GFP reporter, TGF-b stimulated, GFP fluorescence, 18 h | Potency, µM (highest dose often 46.1 µM), for the others: at the top dose activity, negative = inhibition, most hits filed as inhibitors | actives 41% (n = 1,600) | AID 720536; further: potency means the concentration at half of the fitted maximal effect; nearly all actives have a fitted effect of over 65% in size
TGFb COP inh: blocks TGF-b signaling in HepG2 COP reporter; actives 3% (n = 1,600); Potency, µM (highest dose often 46.1 µM), inactives show top-dose activity, negative = inhibition, most hits filed as inhibitors; HepG2 COP-GFP TGF-b reporter, GFP fluorescence, 18 h; cells stimulated by added recombinant TGF-beta; AID 720537; shares compounds with TGFb inhibitor; further: potency means the concentration at half of the fitted maximal effect; nearly all actives have a fitted effect of over 70% in size
SK-N-SH 3D tox: kills SK-N-SH neuroblastoma spheroids in orthogonal 3D test; shares compounds with ATXN2 expr inh; SK-N-SH 3D spheroid viability, PI/Hoechst imaging, 72 h; Potency, µM (titrated, usually from 30.7 µM), most hits filed as inhibitors; actives 70% (n = 65); AID 1347135
SJGBM2 3D viab: reduced viability of SJ-GBM2 3D spheroids, orthogonal test | shares compounds with ATXN2 expr inh | SJ-GBM2 3D spheroid viability, PI/Hoechst imaging, 72 h | Potency, µM (doses to about 30.7 µM), hits mostly inhibitors | actives 80% (n = 65)
Daoy spheroid: reduced viability of Daoy 3D spheroids, orthogonal test; shares compounds with ATXN2 expr inh; Daoy 3D spheroid viability, PI/Hoechst imaging, 72 h; Potency, µM (doses to about 30.7 µM), hits mostly inhibitors; actives 50% (n = 65)
TC32 3D caspase: caspase activation in TC32 3D spheroids, orthogonal test | shares compounds with ATXN2 expr inh | TC32 3D spheroids, caspase-3/7 fluorescence imaging, 24 h | Potency, µM (highest dose often 30.7 µM), actives largely listed as inhibitors | actives 30% (n = 65) | AID 1347138
TC32 spheroid: TC32 3D spheroid viability loss; shares compounds with ATXN2 expr inh; TC32 3D spheroid viability, PI/Hoechst imaging, 72 h; Potency, µM (highest dose often 30.7 µM), actives largely listed as inhibitors; actives 60% (n = 65); AID 1347139
MG63 3D tox: kills MG-63 (6-TG R) spheroids in orthogonal 3D test; MG-63 (6-TG R) 3D spheroid viability, PI/Hoechst imaging, 72 h; actives 50% (n = 65); shares compounds with ATXN2 expr inh; Potency, µM (highest dose often 30.7 µM), most hits filed as inhibitors; AID 1347140
RD 3D tox: RD 3D spheroid viability loss. Potency, µM (top dose mostly 30.7 µM), usual class: inhibitors. RD rhabdomyosarcoma 3D spheroid viability, PI/Hoechst imaging, 72 h. shares compounds with ATXN2 expr inh. actives 50% (n = 65)
Numbers without * were called inactive; i = inactive; u = inconclusive; x = no result given; ! = not active in a repeat. A selection: hits, their analogues and other compounds. The true share with any hit is near 3.8%. The call rests on the fitted dose curve; in most records, active means well fitted curve in the direction sought with a large enough effect; inconclusive means small, poorly fitted or top-dose-only effect, or another doubt; inactive means no such curve, though single readings can be large; an effect the other way counts as inactive or inconclusive.

SMILES	S2 tox	HepG2 tox-1	ATXN2 expr inh	TGFb inhibitor	HT1080 IDH1KD tx	HT1080NT lethal	SK-N-SH 3D tox	SJGBM2 3D viab	Daoy spheroid	TC32 3D caspase	TC32 spheroid	MG63 3D tox	RD 3D tox	others
CC(C)NC(=O)c1nn(C)c2c1CS(=O)(=O)c1ccccc1-2	i	11%	8%	-2%	x	x	x	x	x	x	x	x	x
O=C(NCc1cccnc1)/C(=C/c1ccc(Cl)cc1)NC(=O)c1ccccc1	i	19%	-14%	8%	9%	0%	x	x	x	x	x	x	x
COc1c(C)c2c(c(O)c1C/C=C(\C)CCC(=O)OCCN1CCOCC1)C(=O)OC2	u	x	40%	x	x	x	u	0.23µM*	u	i	u	0.81µM*	u
CCc1nc(N)nc(N)c1-c1ccc(Cl)cc1	i	-36%	u	u	1.2µM*	0.82µM*	u	0.91µM*	u	i	u	u	u
C[C@H]1[C@@H](OC(=O)CCC(=O)O)O[C@@H]2O[C@@]3(C)CC[C@@H]4[C@H](C)CC[C@@H]1[C@@]24OO3	x	x	u	x	x	x	u	1.3µM*	i	u	u	u	0.91µM*
COc1cccc(NC(=O)C(=O)NCC(c2cccnc2)N2CCN(c3ccccc3)CC2)c1 (configuration not stated)	x	-22%	x	6%	x	x	x	x	x	x	x	x	x
COc1ccc2ccccc2c1CN1CCc2nnc(C(NS(C)(=O)=O)C(C)C)n2CC1 (configuration not stated)	i	x	x	x	x	x	x	x	x	x	x	x	x
C[C@@H]1C[C@H]2[C@@H]3CCC4=CC(=O)C=C[C@]4(C)[C@@]3(Cl)[C@@H](O)C[C@]2(C)[C@@]1(OC(=O)c1ccco1)C(=O)CCl	u	-42%	u	-4%	u	16µM*	i	u	i	i	i	i	i
COc1ccc(-c2csc(NC(CO)c3nc4ccccc4n3Cc3ccc(C)cc3)n2)cc1 (configuration not stated)	u	-30%	-7%	u	-7%	u	x	x	x	x	x	x	x
Cc1csc(C(C)N(C)C(=O)c2cnn(-c3nccc(-c4cc(C)sc4C)n3)c2C)n1 (configuration not stated)	i	x	x	x	x	x	x	x	x	x	x	x	x
O=C(Nc1ccc(Cl)cc1)c1cc2c(cc1O)[nH]c1ccccc12	u	-45%	u	6.3µM*	15µM*	15µM*	x	x	x	x	x	x	x	TGFb confirm=7.3µM*;HepG2 tox-2=5.2µM*;TGFb CCL64 inh=3.3µM*;TGFb COP inh=70%
COc1ccc(Cn2c(SCc3ccc(C(=O)NCc4cccs4)cc3)nc3cccnc32)cc1	x	-35%	x	-29%	x	x	x	x	x	x	x	x	x
CC(C)C[C@@H](CN1CCCC1CN1C(=S)NC[C@@H]1Cc1ccccc1)N1C[C@H](Cc2ccc(O)cc2)N(CC2CCCCC2)C1=S (some centres not stated)	u	x	-37%	x	u	u	x	x	x	x	x	x	x
COc1ccc(-c2ccc3ncc4c(c3c2)n(-c2ccc(N3CCNCC3)c(C(F)(F)F)c2)c(=O)n4C)cn1	x	x	7.7µM*	x	x	x	0.25µM*	0.031µM*	0.0056µM*	0.5µM*	0.13µM*	0.0056µM*	0.16µM*
CC(=O)c1ccc(-c2cc(F)cc3c2OC(CNC(=O)C(C)N2CCOCC2)C3)s1 (configuration not stated)	i	x	x	x	x	x	x	x	x	x	x	x	x
Nc1ccc(C(=O)N/N=C/c2sc(N3CCOCC3)nc2-c2ccccc2)cc1	i	0%	7%	5%	17%	13%	x	x	x	x	x	x	x
C[C@]12C=CC(=O)C=C1CC[C@H]1[C@@H]3C[C@@H](O)[C@](O)(C(=O)CO)[C@@]3(C)C[C@H](O)[C@@]12F	i	-1%	-5%	40%	u	19%	u	0.46µM*	i	u	7.2µM*	i	i
